An excerpt weighted towards active compounds, which were near 3.8% of everything screened.
HT1080 IDH1KD tx = toxicity to HT-1080 IDH1 knockdown cells (counter line) | Potency, µM (highest dose often 46.1 µM), most hits filed as cytotoxic | 2% of 360,000 active | HT-1080 IDH1 knockdown viability, ATP luminescence, 48 h | AID 686971
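In this qHTS, HT-1080 cells depleted of IDH1 are exposed for 48 h at 37 °C to compound titrations. Toxicity is scored from CellTiter-Glo luminescence, with DMSO as full viability and medium alone as none.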
HepG2 tox = counter-screen for TGF-b inhibitors: cytotoxicity in HepG2 cells; 0.76% of 410,000 active; Potency, µM (highest dose often 46.1 µM), actives largely listed as cytotoxic; HepG2 CAGA-GFP viability, ATP luminescence, 18 h
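HepG2 CAGA-GFP cells (1000/well, DMEM with 1% FBS) received compound, then TGF-beta at 500 pg/mL final, and were incubated 18 hours at 37 degrees C. Viability was read by CellTiter-Glo luminescence. Media-only wells were set as complete cell-killing and DMSO as no toxicity.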
ATXN2 expr inh = reduces ATXN2 reporter expression in HEK-293 cells. Potency, µM (series often up to 57 µM), actives largely listed as inhibitors. AID 1745845. 0.72% of 360,000 active. HEK-293 ATXN2-luciferase reporter, luminescence, 24 h; also: nearly all actives have a fitted effect of over 55% in size
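ATXN2-luciferase reporter cells (luciferase flanked by upstream and downstream ATXN2 gene portions) were treated 24 h at 37 °C with compounds at up to 57 uM. SteadyGlo luminescence gave expression; GF-AFC fluorescence gave viability.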
TGFb inhibitor = blocks TGF-b signaling | HepG2 CAGA-GFP TGF-b/SMAD3 reporter, GFP fluorescence, 18 h; TGF-beta stimulated, 500 pg/mL final | Potency, µM (doses to about 46.1 µM), most hits filed as inhibitors | 1.2% of 410,000 active | AID 588855; also: nearly all actives have a fitted effect of over 65% in size
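Smad-responsive CAGA-GFP expression was quantified in HEPG2 cells exposed to compounds and 500 pg/mL final TGF-beta for 18 h at 37 degrees C; unstimulated wells defined full inhibition.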
S2 tox = viability counter-screen for ATXN expression inhibitors; Potency, µM (highest dose often 56.7 µM), hits mostly cytotoxic; S2 cells (HEK-293 line with an ATXN2-luciferase reporter) viability, CellTiter-Fluor protease fluorescence, 24 h; 0.49% of 400,000 active; also: nearly all actives have a fitted effect of over 40% in size
HT1080-NT tox = kills 2HG-producing HT-1080-NT fibrosarcoma cells | HT-1080-NT fibrosarcoma viability, CellTiter-Glo ATP luminescence, 48 h | Potency, µM (doses to about 46.1 µM), usual class: cytotoxic | 1.6% of 360,000 active;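 also: NT is the 2HG producing partner of a matched IDH1 knockdown line; nearly all actives have a fitted effect of over 55% in size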
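Read-out is CellTiter-Glo luminescence after 10 minutes at room temperature, following 48 hours' compound treatment of HT-1080-NT cells (750 cells/well, RPMI, 5% FBS, 37 degrees C).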
Numbers stand for hits; 0 = inactive; ? = inconclusive; - = not tested or not shown; [ ] = another dose, or the depositor's remark. Calls follow the shape of the dose curve; as a rule, active = well fitted curve in the direction sought with a large enough effect; inconclusive = small, poorly fitted or top-dose-only effect, or another doubt; inactive = no such curve, though single readings can be large; an effect the other way counts as inactive or inconclusive.

SMILES	HT1080 IDH1KD tx	HepG2 tox	ATXN2 expr inh	TGFb inhibitor	S2 tox	HT1080-NT tox
O=C(NCCC1=CCCCC1)c1ccc2c(c1)ncn2-c1cccc(Cl)c1	-	0	0	0	0	-
Cc1cccc(OCCCC(=O)Nc2nc3ccccc3[nH]2)c1	0	0	13.4µM	?	0	0
O=c1cc(-c2ccco2)oc2c1ccc1ccccc12	0	0	0	0	0	0
CC(C)(C)n1ncc2c(=O)n(CC(=O)NCc3ccco3)cnc21	0	0	0	0	0	0
CC(=O)Nc1cccc(NC(=O)CN2C(=O)CCSc3ccccc32)c1	-	0	0	0	0	-
CCOC(=O)c1c(NC(C)=O)sc2c(OCC(O)CNC(C)(C)C)c(Br)ccc12 (stereo not drawn)	0	11.2µM	-	?	-	?
O=C(O)c1ccc(N/N=C/c2ccc(-c3ccccc3)cc2)cc1	10µM	0	0[11.3 µM]	0	0	16µM
CCN(CC)CCNC(=O)c1ccc2c(=O)n3nc(Nc4ccccc4OC)sc3nc2c1	-	0	16µM	?	?	-
CCOc1ccccc1N1CCN(C(=O)c2cc3ccccc3cc2OC)CC1	5.2µM	0	0	0	?	?
CCC(=O)Nc1ccc(SC#N)cc1C	7.9µM	0	0	?	?	?
Cc1cccnc1NC(=S)NC(=O)c1cncc(Br)c1	10µM	0	0	0	0	7.9µM
CCOc1ccccc1Nc1sc(C(=O)c2ccc(Cl)cc2)c(N)c1C(=O)NCCc1ccccc1	-	0	0	0	0	-
COc1cccc(-c2ccnc(-n3ncc(C(=O)NCC4(N5CCCCC5)CCCC4)c3C)n2)c1	-	-	-	-	0	-
Cc1ccc(NC(=O)Cc2nnc(SCC(=O)c3ccc(Br)cc3)n2C)cc1	11µM	0	0	0	?	?
CCOC(=O)c1cnc(Nc2nc3ccccc3o2)nc1CSc1nnc(C)s1	0	0	0	0	0	0
CCc1cc2c(Sc3nc4ccccc4s3)ncnc2s1	?	0	?	0	?	5.2µM
CC(Nc1nc(-c2ccc(F)cc2)cs1)c1nc2cc(C(F)(F)F)ccc2n1CCOCCO (stereo not drawn)	0	0	0	0	0	0
CCC1CN(C(=O)N2CCC(C(=O)NCCc3ccccc3Cl)CC2)c2cc(C)ccc2O1 (stereo not drawn)	-	0	-	11.2µM	-	-
O=C1C=C(Nc2ccc(F)cc2)c2ccccc2C1=O	?	4.47µM	?	3.98µM	0	?
CCOc1cccc(N)c1	0	0	0	0	0	0
COc1ccc(-c2cc3nc(C)c(CCC(=O)Nc4ccc(F)cc4F)c(C)n3n2)c(OC)c1	-	0	0	0	0	-
C=C1NN(Cc2ccccc2)C(=O)N1c1ccc(OC)cc1	-	0	-	0	-	-
COc1ccc(-c2nc(-c3ccccn3)no2)cc1	9.2µM	3.55µM	?	0	0	8.2µM
CCCCNC(=O)C1CCC(Cn2c(=O)c3sccc3n(CC(=O)Nc3ccccc3)c2=O)CC1 (stereo not drawn)	-	0	0	0	0	-
CN(CCCNC(=O)Cn1ncc2c([nH]c3ccccc32)c1=O)Cc1ccccc1	-	0	0	0	0	-
CCN(CC)S(=O)(=O)c1cc(NC(=O)Cn2ncc(Cl)c(Cl)c2=O)ccc1C	7.3µM	0	?	0	?	10µM
CCC(C)Nc1nc(-c2c[nH]c3ccccc23)cs1 (stereo not drawn)	?	0	0	13µM	?	?
C=C1C(O)[C@@H]2O[C@]3(CC[C@H](/C=C/C(C)[C@@H]4CC(C)=CC5(O[C@H](C[C@@](C)(O)CO)CCC5O)O4)O3)CC[C@H]2O[C@@H]1C(O)CC(C)[C@H]1OC2(CCCCO2)CCC1C (stereo partly drawn)	0.82µM	0	0	7.9µM	?	1.2µM
O=C(Nc1ccc(F)cc1F)c1ccc2c(c1)CCN2S(=O)(=O)c1ccc(Cl)cc1	-	0	0	0	?	-
